# Assay results taken from PubChem BioAssay (Tox21).
# Inconclusive results are not listed. Some compounds were tested as several samples or in several runs, with calls that do not always agree. Active and inactive are the calls of the source. The call rests on the fitted dose curve.
# Target: Muscarinic acetylcholine receptor M1 (Homo sapiens) (UniProt P11229)
# Assay: Cholinergic receptor muscarinic 1 (CHRM1) small molecule antagonists, cell-based qHTS assay (AID 1963588); further: nearly all actives have a fitted effect of over 40% in size
# Conditions: CHRM1-CHO antagonist mode, calcium flux fluorescence; series mostly up to 61.5 µM; activity, negative = inhibition: at the top concentration
# Description: National Center for Advancing Translational Sciences [NCATS]
# Division of Preclinical Innovation [DPI]
# U.S. Environmental Protection Agency [EPA]
# National Institutes of Environmental Health Sciences [NIEHS]
# National Toxicology Program [NTP]
# U.S. Food and Drug Administration [FDA]
# The CHRM1 is a muscarinic receptor. This receptor plays a crucial role in learning and memory processes and has long been identified as a promising therapeutic target for the improvement of cognitive decline in Alzheimer's disease (AD). The CHRM1-CHO cell line stably expressing human muscarinic acetylcholine receptor M1 (CHRM1) can be used for screening agonists and antagonists of interactions between CHRM1 and its ligands. The CHRM1-CHO Calcium Flux Assay is a homogeneous fluorescence-based assay for detecting the intracellular calcium level using FDSS kinetic plate reader system.
# Tox21 Assay Protocol Summary:
# CHRM1-CHO cells were dispensed at 1000 cells/3uL/well in 1536-well black-clear bottom plates using a Multidrop Dispenser. After the assay plates were incubated at a 37 C/5% CO2 incubator for 18 h, 3 uL of Dye Loading Buffer was transferred to the assay plate by a Flying Reagent Dispenser. The assay plates were incubated at 37 C for 1h. For antagonist mode, 23 nL of compounds dissolved in DMSO, positive controls or DMSO only was transferred to the assay plate by a pin tool. After 5 min incubation at room temperature, 1.5 uL of acetylcholine at 50nM was added to each well. The fluorescence intensity in the plates was measured using FDSS 7000EX kinetic plate reader for 3 min at 1 sec intervals. Each test compound was measured at 15 concentrations in three independent runs.
# On the % scale 0 is the no-effect control and ±100 the full control effect; potency means the concentration at half of the fitted maximal effect.
# Chain of Muscarinic acetylcholine receptor M1 (Homo sapiens) (P11229 whole entry, looked up): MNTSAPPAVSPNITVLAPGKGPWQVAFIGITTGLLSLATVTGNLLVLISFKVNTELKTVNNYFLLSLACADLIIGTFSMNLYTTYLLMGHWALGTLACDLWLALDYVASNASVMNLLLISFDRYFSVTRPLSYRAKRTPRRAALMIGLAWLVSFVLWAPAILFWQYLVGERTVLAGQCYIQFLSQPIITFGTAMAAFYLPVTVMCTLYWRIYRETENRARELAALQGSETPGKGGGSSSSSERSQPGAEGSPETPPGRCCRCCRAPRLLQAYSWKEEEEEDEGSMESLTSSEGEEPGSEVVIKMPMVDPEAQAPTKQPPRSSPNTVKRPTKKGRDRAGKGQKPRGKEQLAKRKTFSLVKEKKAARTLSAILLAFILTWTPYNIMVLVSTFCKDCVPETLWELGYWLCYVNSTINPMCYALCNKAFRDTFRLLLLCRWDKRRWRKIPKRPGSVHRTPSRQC
Compound,"activity, negative = inhibition",Potency
O=C(CCS)OCC(COC(=O)CCS)(COC(=O)CCS)COC(=O)CCS,-12.6% (inactive),–
CC1(C)O[C@H]2CC(=O)OC[C@]23[C@H]2CC[C@@]4(C)[C@H](c5ccoc5)OC(=O)[C@H]5O[C@]54[C@]2(C)C(=O)C[C@@H]13,7.54% [at 28.3 µM] (inactive),–
COC(=O)c1ccc([N+](=O)[O-])cc1,26.2% (inactive),–
Nc1ccc2cc3ccccc3cc2c1,–,inactive
O=c1[nH]c2cc(C(F)(F)F)c(N3CCOCC3)cc2n(CP(=O)(O)O)c1=O,-16.9% [at 28.3 µM] (inactive),–
NC(=O)NNc1ccccc1,–,inactive
O=C(C(=O)c1ccccc1)c1ccccc1,-6.91% (inactive),–
COc1ccc2cc1Oc1cc3c(cc1OC)CC[N+](C)(C)[C@H]3Cc1ccc(cc1)Oc1c(OC)c(OC)cc3c1[C@@H](C2)[N+](C)(C)CC3,18.4% [at 28.3 µM] (inactive),–
O=C(O)c1cc(=O)[nH]c(=O)[nH]1,–,inactive
CCCc1c2oc(C(=O)O)cc(=O)c2cc2c(=O)cc(C(=O)O)n(CC)c12,12.5% [at 28.3 µM] (inactive),–
CCC1COC(=O)O1 (stereo not given),3.9% (inactive),–
Cn1cc(S(C)=O)c(=O)c2ccc(F)cc21 (stereo not given),-3.42% [at 28.3 µM] (inactive),–
CN(C)CCCNCCC#N,7.96% (inactive),–
COC(/C=C(\C)CCC=C(C)C)OC,-31.9% (inactive),–
COC(=O)OC,–,inactive
CCOc1ncc(F)c(=O)[nH]1,-0.157% [at 28.3 µM] (inactive),–
COC(=O)C1=C(C)NC(C)=C(C(=O)OCCN(C)Cc2ccccc2)C1c1cccc([N+](=O)[O-])c1 (stereo not given),–,1.32 µM (active) and inactive
CN1CCOCC1,–,inactive
O=C(/N=N/C(=O)OCc1ccccc1)OCc1ccccc1,15.4% (inactive),–
COc1cc(C(=O)N2CCCCCCC2)cc(OC)c1OC,-2.67% [at 28.3 µM] (inactive),–

Compound,"activity, negative = inhibition",Potency
CCCCCC(=O)O[C@]1(C(C)=O)CC[C@H]2[C@@H]3CCC4=CC(=O)CC[C@]4(C)[C@H]3CC[C@@]21C,-4.09% [at 28.3 µM] (inactive),–
c1ccc2c(c1)-c1cccc3c1c-2cc1ccccc13,–,inactive
CC(C)(O)C(=O)c1ccc(OCCO)cc1,-16.1% (inactive),–
CCCCCCCCC(=O)OCC,-10.6% (inactive),–
NC(=O)Cc1cccc(C(=O)c2ccccc2)c1N,-2.17% [at 28.3 µM] (inactive),–
CCOC(=O)c1cc(=O)c2c(OCC(COc3cccc4oc(C(=O)OCC)cc(=O)c34)OC(=O)[C@@H](N)CCCCN)cccc2o1,-10.6% [at 28.3 µM] (inactive),–
Cc1cc(C)c(N)c(Cl)c1,-16.5% (inactive),–
CC(C)(C)C(=O)OCOP(=O)(COCCn1cnc2c(N)ncnc21)OCOC(=O)C(C)(C)C,21% [at 28.3 µM] (inactive),–
CCCCCCCCCCCC(=O)OC[C@@H](O)[C@H]1OC[C@H](OCCO)[C@H]1OCCO,-2.04% (inactive),–
Cc1nc2ccccc2s1,11.8% (inactive),–
CC/C=C\CCO,3.42% (inactive),–
CCO/C([O-])=N/c1c[n+](N2CCOCC2)no1,2.79% [at 28.3 µM] (inactive),–
O=S(=O)(O)c1ccccc1,–,inactive
CC1CNCC(C)O1 (stereo not given),24.9% (inactive),–
CCCCC(CC)COP(=O)(O)OCC(CC)CCCC (stereo not given),–,inactive
OC1OC[C@@H](O)[C@H](O)[C@H]1O (stereo not given in full),8.04% (inactive),–
CC(C)OC(=O)C(O)(CC(=O)O)CC(=O)O,24.7% (inactive),–
O=S(=O)(O)CCN1CCN(CCO)CC1,-2.68% (inactive),–
CC(C)(N=C=O)c1cccc(C(C)(C)N=C=O)c1,–,inactive
CCCCC(O)/C=C(C)/C=C/C=C/C(=O)N1CCCC1=O (stereo not given),10.3% [at 28.3 µM] (inactive),–
